In PubChem BioAssay one finds activation and inhibition data, which are given here for 26 compounds.

In assay [1] the test system is HIV-1 integrase (multimerization). Nature of the assay: stimulation of HIV-1 integrase oligomerization – biochemical, TR-FRET, counter-screen for LEDGF/p75 integration inhibitor project (AID 1053131; in the data active means activation above about 8.9%). As to conditions: TR-FRET HIV-1 integrase multimerization, at 7.7 µM, hits give high values. (In general: In TR-FRET formats the signal depends on donor and acceptor labels being close together.)

A short description of assay [2]: compounds disturbing TR-FRET signal readout – biochemical, HIV-1 IN multimerization, artefact control for LEDGF/p75-dependent integration inhibitor project, confirmation (AID 1053135;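 active means inhibition above the mean over all tested compounds plus 3 SD, which no compound reached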;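 further: 0% = integrase with antibodies and DMSO and 100% = antibodies without integrase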). As to conditions: TR-FRET optical interference counterscreen, at 7.7 µM, hits give high values.
Assay [3] concerns HIV-1 integrase / human LEDGF/p75 complex. The assay can be described thus: blockers of LEDGF/p75-dependent integrase activity – biochemical, TR-FRET, confirmation (AID 1053136). As to conditions: TR-FRET LEDGF/p75-dependent HIV-1 integration, at 3.7 µM, hits give high values.
Assay [4] addresses Platelet-activating factor acetylhydrolase (Homo sapiens) (UniProt Q13093). The assay can be described thus: inhibition of plasma PAF acetylhydrolase – biochemical, fluorescence polarization, human, confirmation (AID 463230;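 active means mean inhibition of the triplicate above the hit cutoff set for the earlier primary screen, cut at about 25% in these data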;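 further: 0% = enzyme with DMSO and 100% = wells lacking pPAFAH enzyme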). As to conditions: recombinant pPAFAH, FP-Rh probe fluorescence polarization; at 3.39 µM; hits give high values. (Polarisation of emitted light reports the rotation of a fluorescent probe.)

The target in assay [5] is Glutathione S-transferase omega-1 (Homo sapiens) (UniProt P78417). Nature of the assay: recombinant GSTO1 blockers, retest – biochemical, fluorescence polarization, triplicate, counter-screen for RBBP9 inhibitor project, confirmation (AID 2176;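 active means inhibition above the primary screen's cutoff, its mean inhibition plus 3 SD, cut at about 35% in these data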;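 further: loss of polarization as inhibitors block binding of rhodamine sulfonate ester activity probe; 0% = GSTO1 with DMSO and 100% = wells lacking GSTO1 enzyme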). As to conditions: recombinant GSTO1, probe fluorescence polarization; at 5.96 µM; hits give high values.
Sequence of Glutathione S-transferase omega-1 (Homo sapiens) (P78417 whole entry, looked up): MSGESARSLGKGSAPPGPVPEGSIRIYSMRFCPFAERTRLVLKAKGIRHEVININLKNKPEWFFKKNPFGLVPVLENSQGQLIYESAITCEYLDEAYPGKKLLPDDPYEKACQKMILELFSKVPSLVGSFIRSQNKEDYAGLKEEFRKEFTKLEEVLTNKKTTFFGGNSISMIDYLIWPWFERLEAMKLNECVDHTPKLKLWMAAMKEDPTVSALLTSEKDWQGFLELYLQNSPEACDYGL
Assay [6] has as its target Protein-arginine deiminase type-4 (Homo sapiens) (UniProt Q9UM07). Nature of the assay: protein arginine deiminase 4 blockade, retest – biochemical, fluorescence polarization, confirmation (AID 488796;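 active means mean inhibition across replicates above the hit cutoff set by the earlier primary screen, cut at about 15% in these data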;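 further: inhibitors block active-site labeling by the probe so polarization falls; 0% = PAD4 with probe and DMSO and 100% = probe without PAD4 enzyme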). As to conditions: recombinant PAD4, RCA probe fluorescence polarization; at 6.36 µM; hits give high values.
The target of assay [7] is Serine protease HTRA1 (Homo sapiens) (UniProt Q92743). The assay can be described thus: confirming inhibition of human HTRA1 – biochemical, fluorescence polarization, confirmation (AID 540248;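 active means mean inhibition over three repeats above a set limit taken from the earlier primary screen, cut at about 37% in these data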;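 further: 0% = HTRA1 with DMSO and 100% = wells lacking HTRA1; inhibitors block probe binding so polarization drops and inhibition rises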). The conditions noted are these: recombinant HTRA1, FP-rhodamine activity-based probe, at 5.96 µM, hits give high values.
In assay [8] the target is (Lyso)-N-acylphosphatidylethanolamine lipase (Mus musculus) (UniProt Q8VD66). Nature of the assay: mouse ABHD4 hydrolase blockers, triplicate – biochemical, fluorescence polarization, confirmation (AID 720658;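 active means mean inhibition across replicates above the hit cutoff set in the primary screen, cut at about 30% in these data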;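 further: 0% = wild-type ABHD4 with DMSO and 100% = catalytically dead S159A mutant with DMSO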). The conditions noted are these: purified mABHD4, FP-Rh probe fluorescence polarization; at 8.92 µM; hits give high values.
Sequence of (Lyso)-N-acylphosphatidylethanolamine lipase (Mus musculus) (Q8VD66 whole entry, looked up): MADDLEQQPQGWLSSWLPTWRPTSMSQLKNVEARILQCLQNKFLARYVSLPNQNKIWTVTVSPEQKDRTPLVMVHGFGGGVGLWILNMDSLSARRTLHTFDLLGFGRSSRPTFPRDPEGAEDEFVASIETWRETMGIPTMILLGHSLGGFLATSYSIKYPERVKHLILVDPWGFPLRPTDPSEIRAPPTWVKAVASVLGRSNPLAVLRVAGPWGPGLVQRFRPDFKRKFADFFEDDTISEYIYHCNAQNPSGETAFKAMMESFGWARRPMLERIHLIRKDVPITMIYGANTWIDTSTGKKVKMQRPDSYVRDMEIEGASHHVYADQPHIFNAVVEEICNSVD
Assay [9] has as its target Protein phosphatase methylesterase 1 (Homo sapiens) (UniProt Q9Y570). The assay can be described thus: human PME-1 methylesterase inhibition confirmation – biochemical, fluorescence polarization, FP-Rh probe, triplicate (AID 2171;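 active means inhibition above the hit cutoff set in the earlier primary screen, cut at about 27% in these data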;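 further: 0% = enzyme with DMSO and 100% = wells lacking PME-1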). As to conditions: recombinant PME-1, FP-Rh probe fluorescence polarization; at 5.9 µM; hits give high values.
A short description of assay [10]: reduced OD of T4-infected AddAB+ E. coli – absorbance, E. coli V3065, T4 phage, triplicate, AddAB inhibitor project, confirmation (AID 488942;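 active means mean inhibition above a set limit taken from the earlier primary screen, cut at about 13% in these data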;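 further: higher means less bacterial growth since AddAB block lets phage replicate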). As to conditions: E. coli V3065 expressing H. pylori AddAB, at 11.9 µM, hits give high values, T4 phage with gene 2 nonsense mutations.
The nature of assay [11]: reduced OD of phage-infected RecBCD+ V66 E. coli – absorbance, mutant T4 phage, counter-screen for AddAB inhibitor project (AID 488955;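 active means mean inhibition above the mean of solvent-only control wells plus 3 SD, cut at about 4% in these data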;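 further: optical density read after an 18 h incubation at 37 °C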). As to conditions: OD growth, at 11.9 µM, hits give high values. In general terms: Counterscreens check selectivity or assay interference.
Assay [12] can be described thus: bacterial growth inhibitors – absorbance, counter-screen for AddAB inhibitor project, confirmation (AID 488956; in the data active means inhibition above about 25%). As to conditions: bacterial viability, absorbance (AddAB counterscreen); at 11.9 µM; hits give high values.
Assay [13] is described as follows: reduced OD of V66 E. coli with T4 gene 2 phage – absorbance, RecBCD inhibitor project, confirmation (AID 651982;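 active means mean inhibition over triplicates exceeding the hit threshold derived in the original primary screen, cut at about 11% in these data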). The conditions noted are these: E. coli V66 + T4 2- phage, growth OD; at 11.9 µM; hits give high values.
Assay [14] can be described thus: bacterial growth inhibition – absorbance, high throughput, counter-screen for RecBCD inhibitor project (AID 651983; in the data active means inhibition above about 20%;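 further: E. coli strain V66 grown with compound alone and no phage infection; 0% = bacteria with DMSO vehicle only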). The conditions noted are these: E. coli viability, absorbance (OD) growth; at 11.9 µM; hits give high values.
A short description of assay [15]: reduced optical density, T4-challenged addAB+ bacteria – absorbance, E. coli V3065, T4 phage, counter-screen for RecBCD inhibitor project, confirmation (AID 651984;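 active means mean inhibition above the solvent-only control wells' mean plus 3 SD, cut at about 22% in these data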;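 further: higher means less bacterial growth from phage killing when AddAB is blocked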). The conditions noted are these: E. coli expressing H. pylori AddAB + T4 phage, OD growth; at 11.9 µM; hits give high values; gene 2 mutant T4, recBCD-deleted host.
A short description of assay [16]: BSA probe fluorescence interference – biochemical, TAMRA-labeled BSA, counter-screen for TCR-CD3 interaction inhibitor project (AID 652035; in the data active means inhibition above about 23%;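 further: 0% = buffer low control and 100% = reference high control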). The conditions noted are these: TAMRA-labeled BSA probe fluorescence counterscreen; at 9.4 µM; hits give high values.
Assay [17] concerns T-cell receptor (TCR)-CD3 interaction, human. The assay can be described thus: blockers of TCR binding to CD3 – biochemical, fluorescence, TAMRA-labeled TCR probe, confirmation (AID 652036; in the data active means inhibition above about 19%). The conditions noted are these: TAMRA-labeled TCR probe fluorescence binding assay; at 9.4 µM; hits give high values.
The target in assay [18] is Bcl-2-like protein 1 (Homo sapiens) (UniProt Q07817). Nature of the assay: Bcl-xL BH3-peptide displacement, hit confirmation – biochemical, fluorescence polarization, counter-screen for MCL1 inhibitor project (AID 2166;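 active means inhibition above a cutoff equal to the mean inhibition of all tested compounds plus 3 SD, cut at about 30% in these data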). As to conditions: GST-Bcl-xL / FITC-Bim BH3 peptide FP binding; at 10.9 µM; hits give high values.
Sequence of Bcl-2-like protein 1 (Homo sapiens) (Q07817 whole entry, looked up): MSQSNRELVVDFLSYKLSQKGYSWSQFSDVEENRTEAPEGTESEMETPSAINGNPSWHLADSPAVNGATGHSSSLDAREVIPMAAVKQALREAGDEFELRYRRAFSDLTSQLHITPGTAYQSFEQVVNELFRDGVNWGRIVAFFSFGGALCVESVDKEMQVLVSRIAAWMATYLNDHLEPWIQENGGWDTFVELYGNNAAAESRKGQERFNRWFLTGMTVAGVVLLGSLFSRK
Assay [19] concerns the target Induced myeloid leukemia cell differentiation protein Mcl-1 (Homo sapiens) (UniProt Q07820). The assay can be described thus: MCL1-BIM peptide interaction disruptors – biochemical, fluorescence polarization, triplicate, confirmation (AID 2168;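 active means inhibition above the average of all tested compounds plus 3 SD, cut at about 40% in these data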;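 further: 0% = DMSO wells and 100% = unlabeled Bim-BH3 control peptide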). The conditions noted are these: GST-MCL1 / FITC-Bim-BH3 fluorescence polarization; at 10.9 µM; hits give high values.
For assay [20], the system named is Fam108b (Abhd17b) serine hydrolase [Mus musculus]. Nature of the assay: inhibition of Fam108b (Abhd17b) hydrolase – biochemical, fluorescence polarization, triplicate, counter-screen for RBBP9 inhibitor project, confirmation (AID 1978;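 active means inhibition above a limit from the primary screen, the mean over all compounds plus 3 SD, cut at about 19% in these data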;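 further: 0% = median of active Fam108b wells and 100% = catalytically dead S170A mutant; inhibitors free the probe so polarization falls as inhibition rises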). The conditions noted are these: recombinant Fam108b, FP-Rh probe fluorescence polarization; at 9.51 µM; hits give high values.

Values without a mark were called inactive. The list shows a part of the results. The source made the active and inactive calls. Unless noted, no stated cut-off is given here; in the data, active means inhibition above about 14%; inactive means the rest.

Sequence of Platelet-activating factor acetylhydrolase (Homo sapiens) (Q13093 whole entry, looked up): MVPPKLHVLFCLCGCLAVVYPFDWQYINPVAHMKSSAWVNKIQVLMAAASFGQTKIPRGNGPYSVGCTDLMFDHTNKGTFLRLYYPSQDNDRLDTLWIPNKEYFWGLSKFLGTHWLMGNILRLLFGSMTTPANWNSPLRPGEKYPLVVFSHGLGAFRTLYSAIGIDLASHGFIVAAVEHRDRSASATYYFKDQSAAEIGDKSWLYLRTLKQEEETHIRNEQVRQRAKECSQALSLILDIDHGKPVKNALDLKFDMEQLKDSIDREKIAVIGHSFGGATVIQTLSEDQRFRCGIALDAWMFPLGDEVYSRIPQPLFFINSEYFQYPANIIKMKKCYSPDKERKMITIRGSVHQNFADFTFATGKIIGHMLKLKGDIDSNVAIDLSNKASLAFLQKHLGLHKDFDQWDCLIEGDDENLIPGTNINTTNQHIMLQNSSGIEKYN
Sequence of Induced myeloid leukemia cell differentiation protein Mcl-1 (Homo sapiens) (Q07820 whole entry, looked up): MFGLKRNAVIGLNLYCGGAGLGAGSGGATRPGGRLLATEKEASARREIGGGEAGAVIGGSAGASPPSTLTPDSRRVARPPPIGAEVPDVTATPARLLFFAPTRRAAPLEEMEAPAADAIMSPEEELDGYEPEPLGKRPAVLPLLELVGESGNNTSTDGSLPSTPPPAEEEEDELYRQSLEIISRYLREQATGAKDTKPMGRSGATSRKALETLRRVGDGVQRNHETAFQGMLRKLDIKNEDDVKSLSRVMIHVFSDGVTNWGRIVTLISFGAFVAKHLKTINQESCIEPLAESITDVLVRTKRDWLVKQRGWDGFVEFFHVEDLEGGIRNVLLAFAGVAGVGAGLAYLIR
Sequence of Protein-arginine deiminase type-4 (Homo sapiens) (Q9UM07 whole entry, looked up): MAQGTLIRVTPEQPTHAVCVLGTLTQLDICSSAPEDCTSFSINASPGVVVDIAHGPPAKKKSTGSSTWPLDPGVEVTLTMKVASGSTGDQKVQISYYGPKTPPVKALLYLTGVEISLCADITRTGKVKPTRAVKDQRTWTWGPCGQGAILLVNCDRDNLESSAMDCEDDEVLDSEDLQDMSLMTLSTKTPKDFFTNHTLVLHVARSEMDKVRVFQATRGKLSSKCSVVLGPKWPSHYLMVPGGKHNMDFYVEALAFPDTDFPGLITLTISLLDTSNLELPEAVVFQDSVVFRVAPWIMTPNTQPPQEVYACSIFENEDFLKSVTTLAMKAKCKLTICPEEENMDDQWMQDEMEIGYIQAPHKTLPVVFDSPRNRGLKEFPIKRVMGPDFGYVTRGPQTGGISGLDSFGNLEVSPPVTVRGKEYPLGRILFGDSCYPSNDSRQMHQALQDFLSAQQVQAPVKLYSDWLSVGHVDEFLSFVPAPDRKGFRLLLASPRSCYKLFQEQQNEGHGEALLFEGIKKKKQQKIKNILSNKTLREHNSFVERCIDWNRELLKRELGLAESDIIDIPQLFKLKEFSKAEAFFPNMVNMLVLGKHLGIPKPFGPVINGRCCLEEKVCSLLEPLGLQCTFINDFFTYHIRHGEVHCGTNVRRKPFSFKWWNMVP
Sequence of Protein phosphatase methylesterase 1 (Homo sapiens) (Q9Y570 whole entry, looked up): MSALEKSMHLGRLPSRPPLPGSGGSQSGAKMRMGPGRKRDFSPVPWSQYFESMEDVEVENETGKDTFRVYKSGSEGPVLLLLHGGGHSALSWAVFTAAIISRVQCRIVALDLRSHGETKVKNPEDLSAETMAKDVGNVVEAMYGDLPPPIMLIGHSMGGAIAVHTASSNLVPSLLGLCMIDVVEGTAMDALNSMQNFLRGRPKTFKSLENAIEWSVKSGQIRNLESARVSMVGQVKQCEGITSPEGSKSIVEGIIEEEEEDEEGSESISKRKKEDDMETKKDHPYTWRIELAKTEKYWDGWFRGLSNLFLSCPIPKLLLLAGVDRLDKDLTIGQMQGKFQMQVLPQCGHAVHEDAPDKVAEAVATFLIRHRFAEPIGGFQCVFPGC

A word on the inhibition: it is the relative decrease from the control value, in per cent. `Cc1cc(=O)n2[nH]c(-c3sccc3-n3c(C)ccc3C)cc2n1`: the activation in assay [1] was 4.52%. Moreover, the inhibition in assay [2] was -16.3%; in [3], 1.35%.

For the compound `CSc1nc(N)c(C#N)c(-c2ccccc2Cl)c1C#N`, in [1], the activation is -0.67%. The inhibition is 3.41% in assay [2] and 0.36% in assay [3].

For `CCCCNC(=O)OC1CC2CC1[C@H]1CCCCN1C2=O` (stereo not given in full), the activation in [1] is -0.71%. Besides, the inhibition in assay [2] was 3.63%; in assay [3] it was -1.12%.

Consider `CC1(C(=O)NS(=O)(=O)c2ccccc2)CCN1C(=O)Cc1ccc(-c2ccccc2)cc1` (stereo not given), for which the activation in assay [1] was -0.39%. Moreover, the inhibition in [2] was 2.02%; in assay [3], 1.27%.

On to `Cc1ccc(/C=C/C(=O)Nc2ccc([N+](=O)[O-])c(NC(=O)/C=C/c3ccc(C)o3)c2)o1`, for which the activation in [1] was 14.2% (active). The values for the inhibition in assay [2] and in assay [3] were -71.7% and 41.9% (active), respectively.

`NC1=NN(c2cccc(C(=O)O)c2)C(=O)C1`: the activation in [1] was 12.3% (active). The inhibition is -62% in assay [2] and -2.77% in [3].

With `Cc1cc(C(=O)NN=C/C=C/c2ccco2)n[nH]1`, the activation in assay [1] is 10.3% (active). Also, the inhibition in [2] was -36.8%; in assay [3], 6.81%.

As to `CCOC(=O)c1ccc(NC(=O)CSc2ncccn2)cc1`, in assay [1], the activation is -0.25%. Besides, the results for the inhibition in [2] and in assay [3] were 1.28% and -6.96%, respectively.

Take `Cn1c(SCc2nc3ccccc3s2)nnc1-c1ccc2c(c1)OCO2`: the activation in assay [1] is 0.47%. Further, the inhibition is -2.33% in [2] and -2.11% in [3].

For `Oc1c(CN2CCOCC2)ccc(CN2CCOCC2)c1O`, in [1], the activation is -0.48%. The inhibition in assay [2] is 1.64%; in assay [3] it was 15.7% (active).

On to `Clc1cc(NC2CCCCC2)ncn1`, for which the activation in assay [1] is -0.3%. The inhibition is 1.2% in [2] and -4.64% in [3].

Consider `CN(Cc1ccc(F)cc1)C(=O)CN1C(=O)c2ccccc2S1(=O)=O`, for which the activation in assay [1] was -1.2%. For the same compound, the inhibition is 4.33% in [2] and -12.2% in [3].

On to `Cc1cc(=O)oc2c3c(cc(OCC(=O)N[C@H](C(=O)O)c4ccccc4)c12)OC(C)(C)CC3`, for which the activation in assay [1] is -0.04%. Further, the inhibition in assay [2] was 0.3%; in assay [3], -1.12%.

For the compound `Cc1ccc(N=C2NC(=O)/C(=C/C=C/c3ccco3)S2)cc1C`, the inhibition is 31.1% (active) in assay [4], -49.5% in [2] and 45.2% (active) in assay [3]. In addition, the activation in assay [1] was 13.8% (active).

`Clc1ccc(C2=CSC3=Nc4cccc5cccc(c45)N23)cc1`: the inhibition was 85.1% (active) in [5]; -2.56% in assay [6]; 13.7% in assay [7]; 37.5% (active) in assay [8]; -8.94% in assay [2]; 24.5% (active) in assay [3]. The activation in [1] was 2.48%.

As for `CCOC(=O)c1ccc(Nc2cc3ccccc3c(=O)[nH]2)cc1`, the inhibition in [9] was 53.9% (active); in [2] it was 8.23%; in assay [3], 29.8% (active). Besides, in assay [1], the activation is -1.62%.

`Cc1sc2nc(SCC(=O)c3ccc(O)c(O)c3)n(Cc3ccco3)c(=O)c2c1C`: the activation in assay [1] is 8.33%. In addition, the inhibition in assay [2] was -41.9%; in [3], 39.2% (active).

Regarding `CN(C)[C@@H]1C(=O)C(C(N)=O)=C(O)[C@@]2(O)C(=O)C3=C(O)c4c(O)ccc(Cl)c4[C@@H](O)[C@H]3C[C@@H]12`, the inhibition in assay [5] was 24.2%; in assay [4], -0.22%; in assay [10], 102% (active); in assay [11], 100% (active); in assay [12], 101% (active); in assay [13], 102% (active). In addition, the inhibition in assay [14] is 104% (active); in assay [15], 102% (active); in assay [16], -3.91%; in [17], 1.29%; in [8], 17.2%; in assay [2] it was -24.2%. In addition, the inhibition in assay [3] is 1.42%. For the same compound, in [1], the activation was 6.8%.

In the case of `Cc1c(CC(=O)N2CCN(C(=O)C3COc4ccccc4O3)CC2)c(=O)oc2c(O)c(O)ccc12` (stereo not given), the inhibition is 69.1% (active) in [18]; 89% (active) in [19]; 78.1% (active) in assay [4]; 88.8% (active) in assay [7]; -7.93% in [16]; 60.5% (active) in assay [17]. Also, the inhibition in assay [8] was 16%; in [2], -84.6%; in [3], 86.8% (active). The activation in [1] was 16.8% (active).

As for `Cc1ccc(-c2cnc(NC(=O)CCC(=O)N(C)Cc3ccccc3)n2C)cc1`, in assay [1], the activation was 0.12%. In addition, the values for the inhibition in assay [2] and in assay [3] were -0.61% and -6.89%, respectively.

On to `C=CCn1c(=S)[nH]c2scc(-c3ccco3)c2c1=O`, for which the inhibition in assay [20] is 78.1% (active); in [18], 23.3%; in assay [19], 37.9%; in assay [4], 14.1%; in [2], -24.4%; in assay [3] it was 75.9% (active). Also, the activation in assay [1] is 4.85%.

In the case of `CCOC(=O)c1c(C)oc2cc(Sc3ccccc3)c(O)c(O)c12`, the inhibition in assay [5] was 5.29%; in assay [2], -2.84%; in [3] it was -5.02%. Further, in assay [1], the activation is 0.78%.

Consider `CC(=NCc1ccc2c(c1)OCO2)C1=C(O)c2ccccc2C1=O`, for which the activation in [1] was 0.56%. For the same compound, the inhibition in assay [2] is -2.08%; in assay [3] it was -0.38%.

Regarding `Cc1cc(Oc2ccc(Cl)cc2)nc(SCC(=O)c2ccccc2)n1`, the activation in assay [1] is -0.31%. The inhibition in [2] is 1.56%; in assay [3], -0.68%.

For `CCc1cc2c(SCC(=O)Nc3ncc(Cl)c(C)c3Cl)ncnc2s1`, the activation in assay [1] was -0.15%. In addition, the values for the inhibition in assay [2] and in assay [3] were 0.78% and 0.88%, respectively.

Regarding `COc1ccccc1C1C(C#N)=C(N)Oc2c1c(-c1ccccc1)nn2-c1ccccc1` (stereo not given), the inhibition in assay [20] was -8.81%; in assay [5] it was 12.6%; in [6], 2.3%; in assay [2] it was -4.34%; in [3], 1.22%. Besides, the activation in [1] was 0.86%.
